Results on 3 sequences are retold here after publication PMC7862700, “An all-to-all approach to the identification of sequence-specific readers for epigenetic DNA modifications on cytosine”.

What all share (experiment): DAPPL (digital affinity profiling via proximity ligation, sequencing); 10 mM Tris-HCl pH 7.5, 50 mM NaCl, 1 mM DTT, 4% glycerol, room temperature, 30 min; GST-TFs on glutathione beads, 16-mer random dsDNA library, 0.1% formaldehyde crosslink after washing; high values mean tight binding
One experiment deals with SPI1 (Homo sapiens, UniProt P17947 1-270). To be noted: protein: recombinant; tags: N-terminal GST; dsDNA, one strand shown. The method, boiled down:
(§1)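 Human transcription factors carrying a GST fusion were produced in yeast, bound to glutathione beads, tagged with DNA barcodes and pooled together with a tag-only sample. Each pool was held with 200 nmole of a random double-stranded 16-mer DNA library in Tris/NaCl/DTT/glycerol buffer for 30 min at room temperature, then washed, crosslinked in 0.1% formaldehyde, proximity-ligated with BsaI/T4 ligase (1 h, 37 °C), PCR-amplified and sequenced on an Illumina NextSeq500. Binding signal is the read frequency of each hexamer for a given factor divided by its frequency in the tag-only sample.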

A further experiment addresses HSF1 (Homo sapiens, UniProt Q00613 1-529). The conditions noted are these: protein: recombinant; tags: N-terminal GST; chain copies: 3; dsDNA, one strand shown. The method, boiled down: as §1
A further experiment deals with T1, SPIC (Homo sapiens, UniProt Q8N5J4 1-248).
T1 sequence: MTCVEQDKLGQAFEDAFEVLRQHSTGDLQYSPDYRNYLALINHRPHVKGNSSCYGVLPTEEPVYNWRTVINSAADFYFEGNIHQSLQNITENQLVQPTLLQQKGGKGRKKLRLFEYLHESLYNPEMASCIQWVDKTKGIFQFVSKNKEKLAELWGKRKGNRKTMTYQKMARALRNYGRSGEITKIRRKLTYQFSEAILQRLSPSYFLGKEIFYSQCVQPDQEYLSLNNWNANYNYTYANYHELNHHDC
The conditions noted are these: protein: recombinant; tags: N-terminal GST; dsDNA, one strand shown. The method, boiled down: as §1

The next experiment addresses CRX (Homo sapiens, UniProt O43186 1-299). The conditions noted are these: protein: recombinant; tags: N-terminal GST; dsDNA, one strand shown. Summed up:
as §1

In another experiment the target is T2, ERF (Homo sapiens, UniProt P50548 1-548).
T2 sequence: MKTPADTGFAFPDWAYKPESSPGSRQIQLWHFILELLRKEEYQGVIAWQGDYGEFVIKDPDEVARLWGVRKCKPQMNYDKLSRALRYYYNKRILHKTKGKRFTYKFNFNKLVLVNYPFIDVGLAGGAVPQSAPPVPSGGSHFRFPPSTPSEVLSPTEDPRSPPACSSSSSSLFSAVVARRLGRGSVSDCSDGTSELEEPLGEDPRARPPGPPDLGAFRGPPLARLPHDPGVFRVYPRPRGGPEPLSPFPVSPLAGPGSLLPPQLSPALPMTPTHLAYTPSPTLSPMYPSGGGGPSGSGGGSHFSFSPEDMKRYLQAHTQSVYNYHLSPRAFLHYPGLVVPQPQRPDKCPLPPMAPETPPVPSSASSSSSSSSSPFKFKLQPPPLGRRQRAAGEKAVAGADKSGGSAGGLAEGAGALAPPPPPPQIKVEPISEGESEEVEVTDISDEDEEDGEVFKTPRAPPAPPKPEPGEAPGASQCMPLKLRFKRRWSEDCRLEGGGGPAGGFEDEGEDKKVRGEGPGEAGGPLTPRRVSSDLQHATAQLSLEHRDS
To be noted: protein: recombinant; tags: N-terminal GST; dsDNA, one strand shown. Summed up:
as §1

The next experiment has as its target T3, ETV7 (Homo sapiens, UniProt Q9Y603 1-341).
T3 sequence: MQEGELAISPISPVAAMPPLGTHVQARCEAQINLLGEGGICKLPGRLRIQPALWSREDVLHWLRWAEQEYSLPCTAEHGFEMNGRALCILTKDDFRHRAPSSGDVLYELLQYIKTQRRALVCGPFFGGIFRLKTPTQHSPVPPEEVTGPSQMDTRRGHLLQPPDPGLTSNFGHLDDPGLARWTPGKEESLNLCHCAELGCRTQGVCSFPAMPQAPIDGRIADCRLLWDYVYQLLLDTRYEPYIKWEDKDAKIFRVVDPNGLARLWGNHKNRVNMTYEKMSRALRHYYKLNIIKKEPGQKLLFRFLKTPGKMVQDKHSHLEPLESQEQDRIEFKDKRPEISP
To be noted: protein: recombinant; tags: N-terminal GST; dsDNA, one strand shown. Summed up: as §1

In a further experiment the target is T4, GABPA (Homo sapiens, UniProt Q06546 1-454).
T4 sequence: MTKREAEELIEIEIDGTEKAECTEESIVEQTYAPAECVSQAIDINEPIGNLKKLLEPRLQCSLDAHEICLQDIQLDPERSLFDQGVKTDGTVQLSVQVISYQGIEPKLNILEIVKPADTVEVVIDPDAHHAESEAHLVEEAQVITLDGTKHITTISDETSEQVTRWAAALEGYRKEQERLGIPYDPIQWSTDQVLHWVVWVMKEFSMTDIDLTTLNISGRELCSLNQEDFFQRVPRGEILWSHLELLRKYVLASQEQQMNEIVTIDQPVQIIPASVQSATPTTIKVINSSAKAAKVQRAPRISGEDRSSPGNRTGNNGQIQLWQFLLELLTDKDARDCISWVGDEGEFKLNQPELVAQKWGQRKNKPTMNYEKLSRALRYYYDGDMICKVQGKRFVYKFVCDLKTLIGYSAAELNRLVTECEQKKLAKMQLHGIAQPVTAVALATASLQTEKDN
The conditions noted are these: protein: recombinant; tags: N-terminal GST; dsDNA, one strand shown. The method, boiled down: as §1

The target in another experiment is ELF4 (Homo sapiens, UniProt Q99607 1-663). The conditions noted are these: protein: recombinant; tags: N-terminal GST; dsDNA, one strand shown. The method, boiled down: as §1
Chain of ELF4 (Q99607 whole entry): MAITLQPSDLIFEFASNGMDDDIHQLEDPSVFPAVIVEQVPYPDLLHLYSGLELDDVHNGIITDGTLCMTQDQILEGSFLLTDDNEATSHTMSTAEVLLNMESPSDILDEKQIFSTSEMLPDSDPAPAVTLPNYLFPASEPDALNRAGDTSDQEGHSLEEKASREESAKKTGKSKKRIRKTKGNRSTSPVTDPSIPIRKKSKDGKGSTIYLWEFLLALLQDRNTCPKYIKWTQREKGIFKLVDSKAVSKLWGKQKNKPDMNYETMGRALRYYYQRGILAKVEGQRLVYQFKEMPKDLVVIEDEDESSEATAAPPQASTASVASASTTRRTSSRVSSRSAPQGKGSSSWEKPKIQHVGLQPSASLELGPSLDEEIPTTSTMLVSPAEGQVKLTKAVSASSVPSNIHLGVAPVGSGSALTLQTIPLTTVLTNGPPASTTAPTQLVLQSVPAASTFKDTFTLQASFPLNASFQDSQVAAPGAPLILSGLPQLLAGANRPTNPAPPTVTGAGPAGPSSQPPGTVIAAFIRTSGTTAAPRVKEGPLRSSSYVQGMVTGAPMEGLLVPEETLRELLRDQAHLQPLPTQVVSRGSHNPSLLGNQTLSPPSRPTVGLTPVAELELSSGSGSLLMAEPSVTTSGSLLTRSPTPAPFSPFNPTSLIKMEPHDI
Another experiment has as its target ETV1 (Homo sapiens, UniProt P50549 1-477). The conditions noted are these: protein: recombinant; tags: N-terminal GST; dsDNA, one strand shown. Summed up:
as §1

The target in the next experiment is SPIB (Homo sapiens, UniProt Q01892 1-262). The conditions noted are these: protein: recombinant; tags: N-terminal GST; dsDNA, one strand shown. Summed up: as §1
Chain of SPIB (Q01892 whole entry): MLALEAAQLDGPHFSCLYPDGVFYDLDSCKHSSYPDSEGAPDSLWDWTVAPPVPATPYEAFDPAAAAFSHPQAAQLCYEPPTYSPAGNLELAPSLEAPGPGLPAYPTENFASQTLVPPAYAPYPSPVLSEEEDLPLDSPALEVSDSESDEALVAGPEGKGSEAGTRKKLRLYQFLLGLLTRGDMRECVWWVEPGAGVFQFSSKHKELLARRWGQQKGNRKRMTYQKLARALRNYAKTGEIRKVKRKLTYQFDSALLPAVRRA
In a further experiment the target is T5, ELK3 (Homo sapiens, UniProt P41970 1-407).
T5 sequence: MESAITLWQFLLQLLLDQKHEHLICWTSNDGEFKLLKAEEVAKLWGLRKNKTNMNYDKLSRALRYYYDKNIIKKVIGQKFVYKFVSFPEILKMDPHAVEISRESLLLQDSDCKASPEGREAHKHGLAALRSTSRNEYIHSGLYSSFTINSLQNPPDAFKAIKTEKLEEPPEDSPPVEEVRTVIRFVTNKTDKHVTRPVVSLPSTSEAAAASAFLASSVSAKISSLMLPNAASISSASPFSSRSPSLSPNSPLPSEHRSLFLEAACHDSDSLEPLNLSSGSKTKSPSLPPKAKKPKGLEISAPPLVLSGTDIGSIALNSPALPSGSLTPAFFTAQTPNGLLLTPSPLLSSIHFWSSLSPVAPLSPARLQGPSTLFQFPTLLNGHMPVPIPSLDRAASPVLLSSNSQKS
The conditions noted are these: protein: recombinant; tags: N-terminal GST; dsDNA, one strand shown. The method, boiled down:
as §1

A further experiment has as its target T6, ELK4 (Homo sapiens, UniProt P28324-2 1-405).
T6 sequence: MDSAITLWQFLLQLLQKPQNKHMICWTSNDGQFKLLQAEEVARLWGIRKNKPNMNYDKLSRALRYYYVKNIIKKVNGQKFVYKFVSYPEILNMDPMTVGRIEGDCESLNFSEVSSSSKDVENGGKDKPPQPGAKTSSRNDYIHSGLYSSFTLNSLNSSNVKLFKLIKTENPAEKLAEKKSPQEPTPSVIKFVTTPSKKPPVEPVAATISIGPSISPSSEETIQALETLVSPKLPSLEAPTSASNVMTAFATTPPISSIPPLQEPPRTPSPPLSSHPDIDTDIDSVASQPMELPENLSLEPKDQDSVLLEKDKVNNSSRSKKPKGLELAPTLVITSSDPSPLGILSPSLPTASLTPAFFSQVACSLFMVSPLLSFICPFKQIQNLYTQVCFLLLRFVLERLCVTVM
To be noted: protein: recombinant; tags: N-terminal GST; dsDNA, one strand shown. The method, boiled down: as §1

The target of the next experiment is T7, ETV2 (Homo sapiens, UniProt O00321 1-342).
T7 sequence: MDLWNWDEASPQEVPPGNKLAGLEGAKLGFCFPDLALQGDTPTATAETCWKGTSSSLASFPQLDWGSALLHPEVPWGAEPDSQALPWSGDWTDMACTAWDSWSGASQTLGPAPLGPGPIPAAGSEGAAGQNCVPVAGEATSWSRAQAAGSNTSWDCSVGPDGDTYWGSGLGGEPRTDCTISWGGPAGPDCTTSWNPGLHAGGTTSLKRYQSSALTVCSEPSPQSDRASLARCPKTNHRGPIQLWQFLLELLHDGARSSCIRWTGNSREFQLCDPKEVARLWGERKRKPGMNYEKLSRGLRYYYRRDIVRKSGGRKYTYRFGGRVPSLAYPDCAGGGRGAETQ
The conditions noted are these: protein: recombinant; tags: N-terminal GST; dsDNA, one strand shown. The method, boiled down: as §1

For another experiment, the target named is T8, ETV3L (Homo sapiens, UniProt Q6ZN32 1-361).
T8 sequence: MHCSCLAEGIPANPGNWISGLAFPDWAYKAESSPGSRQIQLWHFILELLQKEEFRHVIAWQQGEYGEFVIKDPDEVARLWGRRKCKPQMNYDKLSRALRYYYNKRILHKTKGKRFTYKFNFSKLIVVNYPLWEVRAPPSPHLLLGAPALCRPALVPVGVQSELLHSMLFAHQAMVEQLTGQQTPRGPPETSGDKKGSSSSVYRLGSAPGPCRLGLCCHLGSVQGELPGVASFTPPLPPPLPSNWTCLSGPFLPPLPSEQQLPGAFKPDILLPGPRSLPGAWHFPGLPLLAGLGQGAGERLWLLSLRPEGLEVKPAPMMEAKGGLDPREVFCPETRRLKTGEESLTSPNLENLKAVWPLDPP
The conditions noted are these: protein: recombinant; tags: N-terminal GST; dsDNA, one strand shown. The method, boiled down:
as §1

Another experiment concerns the target T9, ETS2 (Homo sapiens, UniProt P15036 1-469).
T9 sequence: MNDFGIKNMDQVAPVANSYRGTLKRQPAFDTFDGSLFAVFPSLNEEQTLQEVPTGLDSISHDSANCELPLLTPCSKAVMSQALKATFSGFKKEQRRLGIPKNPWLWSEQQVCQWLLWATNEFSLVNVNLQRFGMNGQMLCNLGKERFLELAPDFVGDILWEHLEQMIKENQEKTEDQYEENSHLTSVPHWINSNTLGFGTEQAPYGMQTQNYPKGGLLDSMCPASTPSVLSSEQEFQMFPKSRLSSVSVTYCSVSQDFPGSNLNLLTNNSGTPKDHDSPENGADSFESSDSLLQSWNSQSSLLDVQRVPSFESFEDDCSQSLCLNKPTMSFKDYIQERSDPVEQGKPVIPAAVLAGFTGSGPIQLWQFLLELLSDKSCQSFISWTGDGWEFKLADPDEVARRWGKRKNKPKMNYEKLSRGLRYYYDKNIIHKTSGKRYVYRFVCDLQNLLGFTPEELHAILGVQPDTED
The conditions noted are these: protein: recombinant; tags: N-terminal GST; dsDNA, one strand shown. The method, boiled down: as §1

Chain of HSF1 (Q00613 whole entry): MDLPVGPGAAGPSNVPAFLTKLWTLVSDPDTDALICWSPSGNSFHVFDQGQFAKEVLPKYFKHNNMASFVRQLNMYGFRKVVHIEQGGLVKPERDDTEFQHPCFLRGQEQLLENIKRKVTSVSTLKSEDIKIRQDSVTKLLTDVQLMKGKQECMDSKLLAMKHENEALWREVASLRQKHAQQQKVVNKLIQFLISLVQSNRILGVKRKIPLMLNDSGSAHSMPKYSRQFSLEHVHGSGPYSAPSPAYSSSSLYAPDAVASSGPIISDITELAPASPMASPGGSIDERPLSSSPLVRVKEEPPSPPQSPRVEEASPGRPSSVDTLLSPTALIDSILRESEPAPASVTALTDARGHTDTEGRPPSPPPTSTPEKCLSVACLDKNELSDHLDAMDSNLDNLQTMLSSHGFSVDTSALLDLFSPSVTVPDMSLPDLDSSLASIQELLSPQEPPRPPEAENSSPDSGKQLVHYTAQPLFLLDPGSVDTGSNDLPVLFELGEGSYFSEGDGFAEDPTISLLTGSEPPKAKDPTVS
Chain of CRX (O43186 whole entry): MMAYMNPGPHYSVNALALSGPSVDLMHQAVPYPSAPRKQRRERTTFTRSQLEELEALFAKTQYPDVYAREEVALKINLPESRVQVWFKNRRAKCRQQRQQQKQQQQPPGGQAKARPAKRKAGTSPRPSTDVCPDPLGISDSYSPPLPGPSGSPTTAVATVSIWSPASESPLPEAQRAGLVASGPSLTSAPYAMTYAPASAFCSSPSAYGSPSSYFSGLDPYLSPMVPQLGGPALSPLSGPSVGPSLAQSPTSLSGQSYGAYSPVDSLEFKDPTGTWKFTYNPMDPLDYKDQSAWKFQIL
Chain of ETV1 (P50549 whole entry): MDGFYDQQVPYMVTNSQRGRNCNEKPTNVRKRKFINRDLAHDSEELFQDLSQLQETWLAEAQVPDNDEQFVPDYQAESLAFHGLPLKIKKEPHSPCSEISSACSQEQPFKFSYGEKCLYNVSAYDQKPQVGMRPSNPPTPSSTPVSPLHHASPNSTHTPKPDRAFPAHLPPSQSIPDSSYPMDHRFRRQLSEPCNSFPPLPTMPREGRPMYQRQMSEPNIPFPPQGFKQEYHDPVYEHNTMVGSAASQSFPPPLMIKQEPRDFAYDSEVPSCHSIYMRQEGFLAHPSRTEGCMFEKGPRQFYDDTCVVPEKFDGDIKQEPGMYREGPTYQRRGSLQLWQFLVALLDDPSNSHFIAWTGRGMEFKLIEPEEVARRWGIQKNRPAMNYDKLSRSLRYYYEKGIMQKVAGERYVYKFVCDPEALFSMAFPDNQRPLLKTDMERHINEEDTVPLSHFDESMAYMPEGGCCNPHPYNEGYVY

On to TCGAAA, for which the binding signal with SPI1 is 1.02 fold enrichment (6-mer frequency, TF over GST control); in the experiment with HSF1, 2.08 fold enrichment (6-mer frequency, TF over GST control); with SPIC, 1.06 fold enrichment (6-mer frequency, TF over GST control); in the experiment with CRX, 1.16 fold enrichment (6-mer frequency, TF over GST control); with ERF it was 1.01 fold enrichment (6-mer frequency, TF over GST control); with ETV7, 1.05 fold enrichment (6-mer frequency, TF over GST control).

Regarding TAGCGC, the binding signal with GABPA is 1.01 fold enrichment (6-mer frequency, TF over GST control); in the experiment with HSF1, 1.02 fold enrichment (6-mer frequency, TF over GST control); with ELF4, 1.01 fold enrichment (6-mer frequency, TF over GST control); in the experiment with CRX, 1.03 fold enrichment (6-mer frequency, TF over GST control); with ETV1 it was 1.07 fold enrichment (6-mer frequency, TF over GST control); with ERF, 1.03 fold enrichment (6-mer frequency, TF over GST control).

Take GCCTGG: the binding signal is 1.04 fold enrichment (6-mer frequency, TF over GST control) in the experiment with SPIB; 1.01 fold enrichment (6-mer frequency, TF over GST control) with ELK3; 1.05 fold enrichment (6-mer frequency, TF over GST control) with HSF1; 1.08 fold enrichment (6-mer frequency, TF over GST control) with ELK4; 1.19 fold enrichment (6-mer frequency, TF over GST control) with ETV2; 1 fold enrichment (6-mer frequency, TF over GST control) in the experiment with ETV3L. Besides, in the experiment with ETS2, the binding signal was 1.02 fold enrichment (6-mer frequency, TF over GST control).
